According to PubChem BioAssay (EPA / NIEHS):
Several values for one entry are separate records, joined by “and”; a condition that tells them apart may be missing. Equal entries are not always repeated. A structure can be active in one record and inactive in another. Activity calls are given as the source filed them. The calls were made as follows: active = hit-call score of the fitted dose curve at least 0.9, where 1 is the maximum; inactive = score below 0.9.

These molecules were tested on Intercellular Adhesion Molecule 1 (ICAM1), ICAM1 (gene 3383) (assay: BSK_3C_ICAM1: BioMAP Diversity Plus: 3C Assay for Intercellular Adhesion Molecule 1 (ICAM1) Biomarker Activity (AID 2283003)). Conditions: primary human endothelial cells (HUVEC); actives raise or lower the signal.
Procedure: BSK_3C is a cell-based, multiplexed-readout assay that uses umbilical vein endothelium, a human vascular primary cell, with measurements taken at 24 hours after chemical dosing in a 96-well plate.BSK_3C_ICAM1 is an assay component measured in the BSK_3C assay. It measures ICAM-1 antibody related to regulation of gene expression using ELISA technology.Data from the assay component BSK_3C_ICAM1 was analyzed into 1 assay endpoint. This assay endpoint, BSK_3C_ICAM1, was analyzed with bidirectional fitting relative to DMSO as the negative control and baseline of activity. Using a type of binding reporter, gain or loss-of-signal activity can be used to understand changes in the signaling as they relate to the gene ICAM1. Furthermore, this assay endpoint can be referred to as a primary readout, because this assay has produced multiple assay endpoints where this one serves a signaling function. To generalize the intended target to other relatable targets, this assay endpoint is annotated to the cell adhesion molecules intended target family, where the subfamily is Immunoglobulin CAM.
The levels of cell surface (or secreted, indicated by the prefix "s") biomarker endpoints were measured by ELISA. Overt cytotoxicity to cells in confluent adherent cultures (all systems other than the BT system) was assessed by measuring total protein levels using sulforhodamine B (SRB) staining in parallel cultures at the time of biomarker measurements, indicated as SRB endpoints. For proliferation assays for adherent cell types, individual cell types are cultured at sub-confluence and relative cell numbers quantified by SRB staining at time points optimized for each system (48 h: 3C and CASM3C systems; 72 h: BT and HDF3CGF systems; 96 h: SAg system). SRB was performed by staining cells with 0.1% SRB after fixation with 10% TCA and reading wells at 560 nm.Viability and proliferation of PBMC (T cells) was quantified by Alamar Blue reduction for the SAg and BT systems. For PBMC viability (referred to as PBMC Cytotoxicity within the assay endpoint names), cells were plated (75,000/well in a 96-well plate) and then chemical samples added for 1 h before addition of activators, SEB and TSST-1 (20 ng/mL final concentration each). Cells were incubated for 90 h. Then, Alamar Blue (20 uL/well) (Invitrogen, Cat DAL1100) was added for 6 h, and the plates were read with a fluorescence microplate reader at 546/580 nm (excitation/emission). For PBMC proliferation, cells were plated and activated as above but incubated for only 16 h prior to addition of Alamar Blue. Plates were read after 6 h.

Compound | AC50 | outcome
CCCCCCCCCCCC(C)=O | 32.5 µM (active) | –
Oc1c(Cl)cc(Cl)c(Cl)c1Cl | 28.3 µM (active) | –
C=CC(=O)NCOCCCC | – | inactive
CC(C)c1cccc(C(C)C)c1N | – | inactive
CCOC(=O)C1=NOC(c2ccccc2)(c2ccccc2)C1 | – | inactive
CC=C(C)C=CC=C(C)C | – | inactive
CCNc1nc(NC(C)(C)C)nc(OC)n1 | – | inactive
C[N+](C)(C)CCCNS(=O)(=O)C(F)(F)C(F)(F)C(F)(F)C(F)(F)C(F)(F)C(F)(F)C(F)(F)C(F)(F)F | – | inactive
COC(OC)(C(=O)c1ccccc1)c1ccccc1 | – | inactive
Oc1ccc(/C=C/c2cc(O)cc(O)c2)cc1 | – | inactive
CC(CCC(=O)O)(c1ccc(O)cc1)c1ccc(O)cc1 | – | inactive
Nc1cccc(N)n1 | – | inactive
CC(c1cc(C(C)(C)C)cc(C(C)(C)C)c1O)c1cc(C(C)(C)C)cc(C(C)(C)C)c1O | – | inactive
CC(C)C(=O)OCCc1ccccc1 | – | inactive
CC(Cl)COP(=O)(OCC(C)Cl)OCC(C)Cl (stereo not given) | – | inactive
CC=C(C)C(C)=O | – | inactive
CCC1(C)C(=O)N(Cl)C(=O)N1Cl (stereo not given) | – | inactive
COc1ccc(C(=O)c2ccccc2)c(O)c1 | – | inactive
C=CCCCCCCCCC=O | – | inactive
C=CC(=O)NC(C)(C)C | – | inactive

Compound | AC50 | outcome
CC1=CC=C(C(C)C)CC1 | – | inactive
COc1ccc(C(=O)/C(Br)=C\C(=O)O)cc1 | 32.2 µM (active) and 33.3 µM (active) | –
c1ccc(Nc2cccc3ccccc23)cc1 | 32.6 µM (active) | inactive
CC1(C)CC(O)CC(C)(C)N1[O] | – | inactive
CC/C=C\C/C=C\C/C=C\CCCCCCCC(=O)OC | 29.7 µM (active) | –
Nc1ccc(C(=O)O)cc1 | – | inactive
c1ccc2c(c1)[nH]c1ccccc12 | – | inactive
Clc1cc(Cl)c(Cl)c(Cl)c1Cl | – | inactive
C=CC(=O)OCCCCCCCC(C)C | – | inactive
O=C1CCCCCCCCCCCN1 | – | inactive
Oc1ccccc1Cc1ccccc1O | – | inactive
CCN1CN(CC)CN(CC)C1 | – | inactive
O=C1CCCCCCCCCCC1 | – | inactive
CCc1cccc(C)c1N(C(=O)CS(=O)(=O)O)C(C)COC (stereo not given) | – | inactive
CC(C)[N+](C)(CCOC(=O)C1c2ccccc2Oc2ccccc21)C(C)C | – | inactive
C1CNCCN1 | – | inactive
O=C(Oc1ccccc1)c1ccccc1C(=O)Oc1ccccc1 | – | inactive
CCCCCCCCCCCC(=O)N(C)CC(=O)O | – | inactive
Cc1c(O)cccc1O | – | inactive
